# In PubChem BioAssay AID463173 (ICCB-Longwood Screening Facility, Harvard Medical School, 2010):
# Hit rate of the full screen: of about 52,000 compounds, about 4,300 (8.3%) were called active. The list comes from a sample in which actives are over-represented; it also holds similar structures and randomly drawn compounds. Values without a mark were called inactive. Cut-off read from the data, not from the text of the source: active = survival mostly below about 52% (no sharp cut-off); inactive = mostly above about 56%.
# Test system: DeltatarO mutant
# Test: growth inhibition of S. aureus wild type versus tarO mutant, primary screen, teichoic acid synthesis inhibitors, RN4220, OD600 (AID 463173)
# Conditions: OD600, 18 h, hits give low values, screened at 18.75 µg/mL (by protocol)
row,Structure (SMILES),survival
1,CC1CCCN(c2ncnc3c2nnn3C)C1 (stereo not drawn),75%
2,CCOc1cc(-c2nnc(SCC(=O)NCCCOC)nc2-c2ccc(OC)c(OCC)c2)ccc1OC,73%
3,CCOC(=O)C1(C)C=C(Nc2ccc(C)cc2)C(=O)N1c1ccccc1 (stereo not drawn),50%
4,COc1ccc2c(c1)c1c(c(=O)n(CCc3ccccc3)c(=O)n1Cc1ccc(F)cc1)n2C,6% (active)
5,COc1cc(-c2nnc(SCC(=O)Nc3cccc(C#N)c3)o2)cc(OC)c1OC,110%
6,Cc1cccc(C(=O)NCC(c2ccc3c(c2)OCO3)N2CCOCC2)c1 (stereo not drawn),73%
7,CCOC(=O)c1ccc(NC(=O)CCCc2nc(-c3ccccc3Cl)no2)cc1,36% (active)
8,O=C(CSc1ccc(-c2ccccn2)nn1)Nc1ccc(F)cc1F,38%
9,CCOc1ccc(-c2cccc(NS(=O)(=O)c3ccc(F)cc3F)c2)nn1,77%
10,COc1ccc(N2CCN(C(=O)c3oc4ccccc4c3NC(=O)c3ccccc3OC)CC2)cc1,131%
11,COc1ccc(-n2c(SCc3nc(-c4ccc(C)cc4)no3)nnc2-c2ccccc2)cc1,60%
12,CCOc1ccc(-c2cc(NC(=O)Nc3ccccc3Cl)c(C(=O)OC)s2)cc1,56%
13,Cc1cccn2c(=O)cc(CSc3nnc(NC(=O)COc4ccc(F)cc4)s3)nc12,-2% (active)
14,COc1ccc(C)cc1NC(=O)c1ccc2c(c1)CCN2S(=O)(=O)c1ccc(Cl)cc1,79%
15,CCc1ccc(CNC(=O)c2cc3ccccn3n2)cc1,97%
16,O=C(Nc1ccc(F)cc1)Nc1ccc2snnc2c1,19% (active)
17,CCc1ccc(OC(C)C(=O)Nc2c(C(=O)c3ccccc3)oc3ccccc23)cc1 (stereo not drawn),38%
18,Cc1ccc(NC(=O)C(=O)NCc2ccco2)cc1,58%
19,COc1ccc(CNC(=O)c2ccc3c(c2)N(Cc2ccccc2)C(=O)c2ccccc2S3(=O)=O)cc1,83%
20,Cc1ccc(N(CC(C)C)S(=O)(=O)c2nnc(NC(=O)c3cccs3)s2)cc1,34% (active)
21,O=C1c2[nH]nc(-c3ccccc3O)c2C(c2ccc(F)cc2)N1CCO (stereo not drawn),78%
22,O=C(Nc1ccc2c(c1)oc1ccccc12)c1cccs1,69%
23,Cc1ncc(COC(=O)C(C)C)c2cc(C(=O)Nc3ccccc3C(F)(F)F)c(=O)oc12,134%
24,CCCOC(=O)c1c(C)oc2c1cc(NS(=O)(=O)c1ccc(OCC)cc1)c1ccccc12,56% (active)

row,Structure (SMILES),survival
1,O=C1C2C3C=CC(C3)C2C(=O)N1c1ccc(-c2nc3ccccc3o2)cc1 (stereo not drawn),89%
2,O=C(CN1CCN(c2ccc(F)cc2)CC1)N1CCCC1,83%
3,CC1CCN(S(=O)(=O)c2ccc3c(c2)N(CC(=O)N2CCN(c4ccc(Cl)cc4)CC2)C(=O)CO3)CC1,62%
4,COc1ccc(S(=O)(=O)NNC(N)=S)cc1,100%
5,CCOc1ccc2nc(NC(=O)c3cc(=O)c4ccc(C)cc4o3)sc2c1,25% (active)
6,O=C(c1ccc(F)cc1)n1nc(-c2ccccc2)nc1NCc1ccco1,18% (active)
7,COc1ccc(-c2[nH]c3c(c2-c2c(-n4cccc4)n(C)c(=O)[nH]c2=O)c(=O)[nH]c(=O)n3C)cc1F,63%
8,COc1ccc(C2c3c(-c4ccccc4O)n[nH]c3C(=O)N2CCc2ccccc2)cc1 (stereo not drawn),21% (active)
9,COc1ccc(-c2nnc(SCC(=O)NCc3ccc(C)cc3)nc2-c2ccc(OC)c(OC)c2)cc1OC,76%
10,Cc1cccc(OCCn2c(-c3ccc(Cl)cc3)nc3ccccc3c2=O)c1,105%
11,CCOC(=O)c1ccc(N2C(=O)c3n[nH]c(C)c3C2c2ccc(OCC)cc2)cc1 (stereo not drawn),52%
12,CCOC(=O)c1cnc2cc(-c3ccc(C)cc3)nn2c1C,74%
13,CCOc1ccc2oc(=O)cc(CN3CCN(Cc4ccc(F)cc4)CC3)c2c1,83%
14,COc1cccc(CCNC(=O)c2c(O)nc3ccccn3c2=O)c1,48% (active)
15,CCn1c(C)c(C2N3CC4(C)CN2CC(CC)(C3)C4=O)c2ccccc21 (stereo not drawn),108%
16,CCc1nn2c(=O)cc(COC(=O)C(CC)c3ccccc3)nc2s1 (stereo not drawn),92%
17,Cc1ccc(NC(=O)N2CC3CCCN3c3ccccc32)cc1Cl (stereo not drawn),62%
18,COc1ccc(C(=O)NC2CC(=O)N(c3ccc4c(c3)OCCO4)C2)cc1 (stereo not drawn),100%
19,Cc1cc(NS(=O)(=O)c2ccc(NC(=O)COc3c(C)cc(Br)cc3C)cc2)no1,110%
20,O=S(=O)(N1CCCCC1)N1CCN(c2ccc(F)cc2)CC1,65% (active)
21,O=C(Cn1cc(C(=O)C2CCCCC2)c2ccccc21)Nc1ccccc1Cl,76%
22,CN(Cc1ccccc1)c1ccc(-c2nc(-c3ccccn3)no2)cc1[N+](=O)[O-],34% (active)
23,O=C(CN1C=NS(=O)(=O)c2ccccc21)Nc1ccc(F)cc1,87%
24,Cc1ccc(Nc2c(-c3ccc(C)cc3)nc3c(C)cccn23)cc1,9% (active)

row,Structure (SMILES),survival
1,CCCc1cnc2c(c1SCC(=O)Nc1c(C)cc(C)cc1C)c(=O)n(C)c(=O)n2C,94%
2,CCc1ccc(CNC(=O)CSc2cc(=O)n(CC)c3ccccc23)cc1,87%
3,COc1ccc(-c2nc(CSCC(=O)N3CCN(c4ccc(F)cc4)CC3)c(C)o2)cc1,57%
4,CCC(CC)C(=O)Nc1nnc(SCc2cc(=O)c3ccccc3[nH]2)s1,115%
5,COCCNC(=O)c1ccc2c(c1)NC(=O)C(CS(=O)(=O)Cc1ccc(F)cc1Cl)N2 (stereo not drawn),130%
6,COc1ccc(Br)c2c1-c1nc(NC(=O)c3ccc(F)cc3)sc1C2,67%
7,CCCOc1cccc(C2c3c(oc4ccc(F)cc4c3=O)C(=O)N2c2nc(C)c(C(C)=O)s2)c1 (stereo not drawn),65%
8,CCOc1ccccc1NC(=O)CSc1nc(-c2cccs2)cc(C(F)(F)F)n1,69%
9,COc1ccccc1NC(=O)c1c(NC(=O)c2ccccc2Cl)sc2c1CCC2,78%
10,CCC1CN(C(=O)NCc2ccc(C)cc2)c2cc(Cl)ccc2O1 (stereo not drawn),93%
11,Oc1ccc(-c2nc3ccc(Cl)cn3c2Nc2ccc3c(c2)OCO3)cc1,106%
12,CC(=O)c1cccc(NC(=O)Cn2c(SCC(=O)Nc3ccc(F)cc3)nc3ccccc32)c1,20% (active)
13,O=C(CCS(=O)(=O)c1cc(Br)cc2c1N(C(=O)C1CC1)CC2)N1CCN(c2ccccc2)CC1,91%
14,O=C(Nc1nnc(N2CCCCCC2)s1)Nc1cc(F)ccc1F,103%
15,COc1ccc(CNC(=O)c2cc(-c3ccc(OC)cc3)on2)cc1,210%
16,CCCn1ccc2c(OCC(=O)Nc3ccccc3C(=O)OCC)cccc2c1=O,94%
17,CCCSc1nnc2c(n1)OC(CC)N(C(C)=O)c1ccccc1-2 (stereo not drawn),62%
18,O=C(c1ccccc1)n1nc(-c2ccccc2)nc1NCc1ccc(F)cc1,12% (active)
19,COC(=O)c1ccccc1NC(=O)CN(c1ccc(Cl)cc1)S(=O)(=O)c1ccc(OC)cc1,72%
20,COc1ccc(Cl)cc1NC(=O)c1ccc2nc(Cc3ccccc3)oc2c1,101%
21,COc1cccc(NC(=O)C2CCCN(S(=O)(=O)c3c(C)nn(C)c3C)C2)c1 (stereo not drawn),87%
22,COc1ccc(OC)c(NC(=O)c2nnn(CC(=O)Nc3ccc(C(C)C)cc3)c2N)c1,63%
23,Cc1ccc(Cl)cc1NC(=O)Cn1c(=O)n(Cc2ccc(C(=O)NCc3ccc4c(c3)OCO4)cc2)c(=O)c2ccccc21,90%
24,O=C(CCC(=O)N1CCSc2ccccc21)NCc1ccccc1Cl,70%

row,Structure (SMILES),survival
1,COc1cccc(N2CCN(C(=O)C3CCCN(S(=O)(=O)c4ccc(Br)s4)C3)CC2)c1 (stereo not drawn),76%
2,Cc1ccc2nc(-c3ccc(Cl)c(NC(=O)c4ccc(Br)o4)c3)oc2c1,48%
3,Cc1ccc(-c2nnc3ccccc3c2C(=O)Nc2ccc(F)cc2)cc1,100%
4,C=Cn1cccc1C(=O)O,83%
5,Cc1ccc(NC(=O)c2c(C)oc3ccc(O)c(CN4CCCC4)c23)c(C)c1,67%
6,O=C(NC1CCN(Cc2nnnn2Cc2ccc3c(c2)OCO3)CC1)c1ccccc1F,91%
7,Cc1ccc(NC(=O)N(Cc2cn(C)c3ccccc23)C2CCCCC2)cc1C,-13% (active)
8,Cc1c(NC(=O)c2ccc(OC(C)C)cc2)cccc1-c1nc2ncccc2o1,47%
9,O=c1c2sc3ccccc3c2n(Cc2ccc(Cl)cc2)c(=O)n1Cc1ccco1,83%
10,COc1ccc(N2CCN(Cc3cc(=O)oc4ccc(OC)cc34)CC2)cc1,86%
11,Cc1nc(C)c(C(=O)N/N=C/c2ccc(O)cc2O)cc1C(=O)N/N=C/c1ccc(O)cc1O,80%
12,Cc1ccc(-c2noc(-c3ccc(NCc4cccnc4)c([N+](=O)[O-])c3)n2)cc1,104%
13,COC(=O)c1c(NC(=O)/C(C#N)=C/c2ccccc2)sc2c1C(C(=O)OC)CC2 (stereo not drawn),58%
14,COc1ccc(C(=O)NCc2ccc3c(c2)CCN3C(=O)c2cccc(C)c2)cc1OC,119%
15,O=C(c1ccco1)n1nc(-c2ccc(Cl)cc2)nc1NCc1ccc(F)cc1,80%
16,CCCn1c2c(c(O)c(C(=O)Nc3ccccc3F)c1=O)CCCC2,93%
17,O=C1CN(C(=O)Cc2ccc(F)cc2)C(c2ccccc2)c2cc(Br)ccc2N1 (stereo not drawn),58%
18,Cc1cccc(-n2c(SCc3nc(-c4ccccc4C)no3)nnc2-c2ccccc2)c1,74%
19,Cc1c[n+](CC(=O)c2ccccc2)c(C)cn1,101%
20,O=c1c2sc3ccccc3c2n(Cc2cccc(Cl)c2)c(=O)n1Cc1ccc(F)cc1,68% (active)
21,CCOC(=O)Cc1ccc(NC(=O)N(Cc2ccc(OC)cc2)C2CCN(C(C)=O)CC2)cc1,88%
